# In the library only some 4.1% were active in any assay of this set; here they are far more common.
# DAX1 inh-1 = blocks DAX1 repression of SF-1 activated StAR promoter; 370,000 compounds, 1.1% hits; HEK293T StAR-luciferase reporter, SF-1/DAX-1 repression relief; inhibition, % at 6.8 µM;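 active = inhibition above the mean over all tested compounds plus 3 SD, cut at about 3.6% in these data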;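 also: 0% = DAX-1 cells with DMSO and 100% = cells lacking DAX-1 with DMSO; higher inhibition means more luminescence from relief of DAX-1 repression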
# hgDAF-12 ag = hgDAF-12 agonism, primary luciferase screen; HEK293 GAL4-hgDAF12 UAS-luciferase reporter, agonist luminescence; normalized to butyrate control; AID 687014; activation, % at 6.8 µM; 370,000 compounds, 1.8% hits;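 active = activation above a cutoff set at the mean of all screened compounds plus 3 SD, cut at about 10% in these data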;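 also: 0% = DMSO wells and 100% = sodium butyrate wells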
# DAX1 inh-2 = inhibitors of human orphan nuclear receptor DAX1 (NR0B1). 340,000 compounds, 0.99% hits. HEK293 Gal4-DAX1 luciferase reporter, luminescence. inhibition, % at 6.75 µM. P51843;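 active = inhibition above the mean over all tested compounds plus 3 SD, cut at about 4.2% in these data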;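 also: 0% = DAX1-transfected cells with DMSO and 100% = empty-vector control cells with DMSO; inhibition shows as a rise in luminescence from relieved DAX1 repression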
# Target sequence (P51843 207-470 limits assumed): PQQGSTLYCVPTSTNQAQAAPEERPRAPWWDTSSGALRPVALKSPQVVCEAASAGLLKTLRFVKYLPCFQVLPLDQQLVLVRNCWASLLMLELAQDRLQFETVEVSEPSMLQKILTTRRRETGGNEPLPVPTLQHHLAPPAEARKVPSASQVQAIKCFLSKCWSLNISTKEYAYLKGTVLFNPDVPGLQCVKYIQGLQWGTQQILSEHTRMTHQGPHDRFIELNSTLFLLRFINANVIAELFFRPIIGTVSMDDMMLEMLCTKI
# ssDAF12 agonist = S. stercoralis DAF-12 activation, primary screen | HEK293 ssDAF-12/GRIP1 lit1-tk-luc reporter, luminescence; % of 3 µM dafachronic acid response | activation, % at 6.8 µM | 370,000 compounds, 1% hits;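 active = activation above the mean over all tested compounds plus 3 SD, cut at about 0.9% in these data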;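 also: 0% = DMSO-only wells and 100% = 3 µM delta7-dafachronic acid wells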
# hcDAF12 agonist = activators of H. contortus DAF-12 nuclear receptor; HEK293 hcDAF-12 lit1-tk-luc reporter, luminescence; 0% DMSO, 100% Δ7-dafachronic acid; 370,000 compounds, 1.4% hits; activation, % at 6.8 µM;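 active = activation above the mean of all tested compounds plus 3 SD, cut at about 5.5% in these data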;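 also: 100% = response to 3 µM Δ7-dafachronic acid high control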
# * = called active by the depositor; / = no result shown; ! = not confirmed by another sample.
SMILES,DAX1 inh-1,hgDAF-12 ag,DAX1 inh-2,ssDAF12 agonist,hcDAF12 agonist
CSCc1ccc(C(=O)OCc2nc3ccccc3s2)o1,1,12*,1,0,6.2*
COc1ccc(/C(C#N)=C/c2ccccn2)cc1,1,12*,1,0,4
Cc1[nH]nc2c1C(c1cccc(C(F)(F)F)c1)N(Cc1ccccc1)C2=O (centres undefined),-1,-3,/,-1,-1
N/C(=N\OC(=O)c1ccc2c(c1)OCO2)c1ccncc1,1,7,5.1*,-1,3
CC(=O)N/C(N)=N/c1nc(=O)c2ccccc2s1,1,3,3,0,1
CCC(=O)N=c1sc2cc(F)cc(F)c2n1C,-1,6,0,0,6.1*
Cc1ccc(C(=O)OCC(=O)Nc2cc(C(C)(C)C)no2)c(C)c1,3.6*,-1,1,-1,-1
C#CCN(C[C@H]1[C@H](OC(=O)NC2CC2)[C@H](OC(=O)NC2CC2)C[C@H]2C(=O)N(c3ccccc3)C(=O)[C@@H]12)S(=O)(=O)c1ccc(C)cc1,0,3,1,0,-1
Cn1c2ccc(F)cc2c2ncn(CCN3CCOCC3)c(=O)c21,0,3,7.2*,0,3
Clc1ccc(-n2ncc3c(NCc4ccco4)ncnc32)cc1,0,13*,1,0,4
O=C(CCc1nnc(CCCc2ccccc2)o1)NCCN1CCOC1=O,1,-1,3,-1,0
Cc1c(Cl)cccc1NC(=O)CCC(=O)N/N=C/c1ccc[nH]1,0,-1,-1,0,0
Cc1ccccc1-c1cccc2c3c([nH]c12)[C@@H]1C[C@H]2[C@@H](C(=O)N1CC3)[C@H](C)ON2C,0,2,/,0,0
COc1ccc2nc(N)sc2c1,0,5,1,-1,3
CCOc1ccc(CCNC(=O)c2cccc(S(=O)(=O)N3CCCCC3)c2)cc1OCC,0,2,-1,-1,-2
O=S1(=O)c2ccc(N3CC[C@@H](O)C3)cc2OCCCN1C1CC1,0,-2,/,-1,-2
COc1cc(N2C[C@@]3(O)CC[C@@H](O)[C@@H](OC)[C@@H]3[C@@](C)(O)[C@@H]2CC=C(C)C)cc(OC)c1OC,0,2,/,-1,1
Cc1ccccc1NC(=S)NCCc1c[nH]c2ccccc12,-1,2,1,0,6.0*
CCOC(=O)Cc1csc(NC(=O)c2ccc3c(c2)OCO3)n1,-1,0,-1,-1,-1
COc1ccc(C(=O)NC(=S)NNC(=O)c2cnccn2)cc1OC,0,5,4.9*,-1,-1
O=C(Nc1ccc2cn[nH]c2c1)c1ccc(Cl)c(S(=O)(=O)N2CCOCC2)c1,1,5,2,0,6.5*
O=C1C(=O)N(CCN2CCOCC2)C(c2ccccc2)/C1=C(\O)c1ccc2c(c1)OCCO2 (centres undefined),4.0*,-2,1,-1,1
CS(=O)(=O)c1ccc2nc(NC(=O)c3ccccc3)sc2c1,1,11*,3,1,5
O=C(c1ccco1)[C@@H]1[C@@H]2C(=O)N(c3ccc(Br)cc3)C(=O)[C@@H]2C2c3ccccc3C=CN21 (some centres undefined),0,1,1,1.2*,3
CCn1c(C)cc(/C=C2/SC(=S)N(CC(=O)O)C2=O)c1C,1,3,-1,-1,-1
SMILES,DAX1 inh-1,hgDAF-12 ag,DAX1 inh-2,ssDAF12 agonist,hcDAF12 agonist
Cc1cccc(N2CCN(C(=O)c3ccccc3NC(=O)C3CC=CCC3C(=O)O)CC2)c1 (centres undefined),0,0,4.4*,-1,1
O=S1(=O)c2ccc(N3CCSCC3)cc2Oc2ccccc2CN1Cc1cn(Cc2ccccc2C(F)(F)F)nn1,-1,-6,/,-1,-1
C=CCSc1n[nH]c(-c2ccc(OCCCC)cc2)n1,2,6,2,0.9*,1
Cc1ccc(-c2cc(-c3nnc(SCC(=O)Nc4cccc5ccccc45)n3N)[nH]n2)cc1,0,-1,/,-1,0
Cc1cc(C(=O)CN2C(=O)C3CC=CCC3C2=O)c(C)n1-c1ccccc1 (centres undefined),2,11*,1,-1,5
COc1oc(-c2ccccc2)nc1C(F)(F)F,1,0,4.3*,0,-1
CC(C)CC(NC(=O)c1ccccc1)C(=O)OCC(=O)Nc1ccc(S(N)(=O)=O)cc1 (centres undefined),0,2,4.5*,-2,-1
COc1ccc(C(C(=O)NCc2ccccc2)n2c(=O)c(-c3cc4ccccc4[nH]3)nc3ccccc32)cc1 (centres undefined),2,4,/,0,3
CCCc1cc(=O)[nH]c(SC/C=C/c2ccccc2)n1,0,2,/,-1,1
COc1ccc(OCC(=O)Nc2cc(NC(=O)c3ccco3)ccc2OC)cc1,0,-2,1,-2,-2
Cc1ccccc1Cn1nnc(-c2ccc(C(=O)O)cc2)n1,0,0,0,0,-2
Cc1ccc(N2C(=NC(=O)c3ccccc3)SC3CS(=O)(=O)CC32)cc1 (centres undefined),-2,0,0,-1,0
COc1ccc2nc3sc(C(=O)NCCN4CCc5ccccc5C4)cc3cc2c1,1,12*,-1,0,5
CCc1ccc(Nc2nnc(SCC(=O)NCCN3C(=O)CSC3=O)s2)cc1,1,12*,-1,0,2
CCOc1ccc(NC(=O)c2ccccn2)cc1,1,-6,-6,-2,0
COc1ccc(CCNC(=O)c2ccccc2OCc2c(C)noc2C)cc1,3.7*,-1,-1,-1,-1
Cc1nnc(NC(=O)c2ccc3c(c2)OCO3)s1,3,12*,3,0,3
CCC(NC(=O)CN1CCN(c2cccc(OC)c2)CC1)c1ccccc1 (centres undefined),-2,-1,/,-1,1
O=C(c1ccccc1)c1cc[n+]([O-])cc1,0,0,0,-1,-1
CC(C)C[C@H](NC(=O)/C=C/[C@H]1O[C@@H](n2ccc(=O)[nH]c2=O)[C@H](O)[C@@H]1O)C(=O)O,0,-2,/,0,-2
c1ccc2oc(SCc3cn4ccccc4n3)nc2c1,3.7*,10,2,-1,5.9*
Cc1c2ccncc2cc2c1[nH]c1ccccc12,-3,11*,-2,-1,4
C=C(C)Cn1c(SCC(=O)N/N=C(\C)c2ccc(Br)cc2)nnc1-c1ccc(Br)cc1,0,-3,/,-1,-2
O=C(NCC(c1ccco1)N1CCCCC1)c1cc2c(s1)CCCC2 (centres undefined),4.2*,1,-1,0,-1
Cn1c(Cc2c[nH]c3ccccc23)n[nH]c1=S,1,1,1,1.0*,4
Cc1ccc(F)cc1C(=O)N1CCCC(c2cc(C(=O)NCc3ccccc3)no2)C1 (centres undefined),4.0*,2,/,-1,-1
O=C(NCCN1CCC(Cc2ccccc2)CC1)C1CCCN(S(=O)(=O)c2cccs2)C1 (centres undefined),-3,-2,/,-2,-4

# Compound activity: PubChem, The Scripps Research Institute Molecular Screening Center
